Laboratory results as given in PubChem BioAssay (Tox21).
Records with an inconclusive call do not appear. Active and inactive are the calls of the source. Calls come from the whole dose curve.

Experiments:
[1] = target: Acetylcholinesterase (Homo sapiens) (UniProt P22303); test: Acetylcholinesterase (AChE) small molecule antagonists: colormetric cell-based qHTS assay (AID 1347395); note: nearly all actives have a fitted effect of over 30% in size
Outline: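 Colorimetric read-out: DTNB detects thiocholine released when cellular AChE in SH-SY5Y cells hydrolyses acetylthiocholine. Cells attached overnight, received compound for 30 min at 37 C, then substrate mix for 90 min at 37 C.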

[2] = target: Acetylcholinesterase (Homo sapiens) (UniProt P22303); test: Acetylcholinesterase (AChE) small molecule antagonists: enzyme-based qHTS assay (AID 1347397); settings: Potency: AChE enzyme activity inhibition; outcome: AChE enzyme activity inhibition; note: nearly all actives have a fitted effect of over 55% in size
Outline: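 Colorimetric DTNB readout of acetylthiocholine hydrolysis, 10 min at room temperature, after 30 min room-temperature exposure of 50 mU/mL recombinant human enzyme to compound; DMSO vehicle control.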

[3] = target: Acetylcholinesterase (Homo sapiens) (UniProt P22303); test: Acetylcholinesterase (AChE) small molecule antagonists: fluorescence cell-based qHTS assay (AID 1347398); settings: Potency: AChE activity; outcome: AChE activity; note: nearly all actives have a fitted effect of over 50% in size
Outline: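 Cellular AChE activity read as thiocholine from acetylthiocholine hydrolysis, detected by Thiolite Green fluorescence at 490/520 nm after 40 min at room temperature. Compounds were pre-incubated 30 min at 37 C on adherent SH-SY5Y cells.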

[4] = target: Acetylcholinesterase (Homo sapiens) (UniProt P22303); test: Acetylcholinesterase (AChE) small molecule antagonists: enzyme-based qHTS assay with human liver microsomes (AID 1347399); settings: Potency: qHTS inhibition; outcome: qHTS inhibition; note: nearly all actives have a fitted effect of over 60% in size
Outline: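 Recombinant human AChE (50 mU/mL in the enzyme mix) and human liver microsomes (0.25 mg/mL final) were preincubated with compound and NADPH (0.25 mg/mL final) for 30 min at 37 C. Acetylthiocholine/DTNB was then added; thiocholine was read colorimetrically after 10 min at room temperature.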
% is set by controls: 0 for no effect and ±100 for the full control effect.

Acetylcholinesterase (Homo sapiens), sequence (P22303 whole entry, looked up): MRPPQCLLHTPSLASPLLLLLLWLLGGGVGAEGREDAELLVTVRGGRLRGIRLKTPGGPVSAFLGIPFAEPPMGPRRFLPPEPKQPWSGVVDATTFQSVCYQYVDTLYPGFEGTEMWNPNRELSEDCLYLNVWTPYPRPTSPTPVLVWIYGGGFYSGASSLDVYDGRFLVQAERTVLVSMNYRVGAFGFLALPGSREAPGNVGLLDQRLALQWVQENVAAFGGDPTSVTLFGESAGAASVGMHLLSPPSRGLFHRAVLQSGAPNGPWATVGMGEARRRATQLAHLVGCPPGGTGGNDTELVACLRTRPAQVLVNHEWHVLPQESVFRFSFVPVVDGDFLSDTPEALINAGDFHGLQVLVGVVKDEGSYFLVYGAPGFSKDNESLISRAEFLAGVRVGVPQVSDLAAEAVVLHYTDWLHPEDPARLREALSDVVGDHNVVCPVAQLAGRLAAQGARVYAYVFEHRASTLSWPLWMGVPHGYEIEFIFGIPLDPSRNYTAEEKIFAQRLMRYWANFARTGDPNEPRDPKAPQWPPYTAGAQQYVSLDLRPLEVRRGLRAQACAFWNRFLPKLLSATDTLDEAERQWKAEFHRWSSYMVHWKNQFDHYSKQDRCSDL

N#Cc1ccccc1C#N
inactive: Potency [1] | Potency [2] | Potency [3] | Potency [4]

CC1=C(C=O)C(C)(C)CCC1
inactive: Potency [1] | Potency [2] | Potency [3] | Potency [4]

Cc1ccccc1C(=O)Nc1ccc(C(=O)N2CCCC(N(C)C)c3ccccc32)cc1 (stereo not given)
inactive: Potency [1] | Potency [2] | Potency [3] | Potency [4]

Cc1cccc(C(C)(C)C)c1O
inactive: Potency [1] | Potency [2] | Potency [3] | Potency [4]

CN1CCCC1=O
inactive: Potency [1] | Potency [2] | Potency [3] | Potency [4]

CC(C)CC(C)CC(C)CC(C)COC(=O)c1ccccc1C(=O)OCC(C)CC(C)CC(C)CC(C)C (stereo not given)
inactive: Potency [1] | Potency [2] | Potency [3] | Potency [4]

O=C=Nc1ccc(Cc2ccc(N=C=O)cc2)cc1
inactive: Potency [1] | Potency [2] | Potency [3] | Potency [4]

CCc1cccc(O)c1
inactive: Potency [1] | Potency [2] | Potency [3] | Potency [4]

O=C(O)CCCc1c[nH]c2ccccc12
inactive: Potency [1] | Potency [2] | Potency [3] | Potency [4]

COc1c2ccoc2cc2oc(=O)ccc12
inactive: Potency [1] | Potency [2] | Potency [3] | Potency [4]

CSc1c(Cl)c(Cl)c(Cl)c(Cl)c1Cl
inactive: Potency [1] | Potency [2] | Potency [3] | Potency [4]

C/C=C/C=C/CO
inactive: Potency [1] | Potency [2] | Potency [3] | Potency [4]

COc1nccnc1CC(C)C
inactive: Potency [1] | Potency [2] | Potency [3] | Potency [4]

CCc1ccc(O)c(C(C)(C)C)c1
inactive: Potency [1] | Potency [2] | Potency [3] | Potency [4]

C[C@H](CCC(=O)O)[C@H]1CC[C@H]2[C@@H]3[C@H](O)C[C@@H]4C[C@H](O)CC[C@]4(C)[C@H]3CC[C@]12C
inactive: Potency [1] | Potency [2] | Potency [3] | Potency [4]

N#Cc1ccccc1
inactive: Potency [1] | Potency [2] | Potency [3] | Potency [4]

COC(C)CCO (stereo not given)
inactive: Potency [1] | Potency [2] | Potency [3] | Potency [4]

NC(=O)N[C@@H](CCC(=O)O)C(=O)O
inactive: Potency [1] | Potency [2] | Potency [3] | Potency [4]

O=C(O)c1cc(N=Nc2ccc(S(=O)(=O)Nc3ccccn3)cc2)ccc1O
inactive: Potency [1] | Potency [2] | Potency [3] | Potency [4]

O[C@@H](c1cc(C(F)(F)F)nc2c(C(F)(F)F)cccc12)[C@H]1CCCCN1
inactive: Potency [1] | Potency [2] | Potency [3] | Potency [4]

CC(=O)OC(C)C
inactive: Potency [1] | Potency [2] | Potency [3] | Potency [4]

CC(=O)C1(C)CC2=C(CCCC2(C)C)CC1C (stereo not given)
inactive: Potency [1] | Potency [2] | Potency [3] | Potency [4]

COc1cc(OC)nc(O[C@H](C(=O)O)C(OC)(c2ccccc2)c2ccccc2)n1
inactive: Potency [1] | Potency [2] | Potency [3] | Potency [4]

Oc1cccc(-c2c3nc(c(-c4cccc(O)c4)c4ccc([nH]4)c(-c4cccc(O)c4)c4nc(c(-c5cccc(O)c5)c5ccc2[nH]5)CC4)C=C3)c1
inactive: Potency [1] | Potency [2] | Potency [3] | Potency [4]

CCCCN=C(N)N=C(N)N
inactive: Potency [1] | Potency [2] | Potency [3] | Potency [4]

CC(=O)OC/C=C(/C)CCC=C(C)C
inactive: Potency [1] | Potency [2] | Potency [3] | Potency [4]

c1ccc2c(c1)ccc1cc3c(ccc4ccccc43)cc12
inactive: Potency [1] | Potency [2] | Potency [3] | Potency [4]

N=c1nc(N2CCCCC2)cc(N)n1O
inactive: Potency [1] | Potency [2] | Potency [3] | Potency [4]

O=C(O)CN(CC(=O)O)CC(=O)O
inactive: Potency [1] | Potency [2] | Potency [3] | Potency [4]

O=[N+]([O-])c1cc(C2CCCCC2)c(O)c([N+](=O)[O-])c1
inactive: Potency [1] | Potency [2] | Potency [3] | Potency [4]

O=CC1CC=CCC1 (stereo not given)
inactive: Potency [1] | Potency [2] | Potency [3] | Potency [4]

CCC(C)(O)CCC=C(C)C (stereo not given)
inactive: Potency [1] | Potency [2] | Potency [3] | Potency [4]

CCOCC(O)COc1ccc(NC(=O)CC[S+](C)C)cc1 (stereo not given)
inactive: Potency [1] | Potency [2] | Potency [3] | Potency [4]

C/C(=N\O)[C@@H](C)NCC(C)(C)CN[C@H](C)/C(C)=N/O
inactive: Potency [1] | Potency [2] | Potency [3] | Potency [4]

NNCCc1ccccc1
inactive: Potency [1] | Potency [2] | Potency [3] | Potency [4]

CC(=O)O[C@H](CC(=O)[O-])C[N+](C)(C)C
inactive: Potency [1] | Potency [2] | Potency [3] | Potency [4]

CCC(=O)O[C@@H]1C[C@H]2CC[C@]1(C)C2(C)C
inactive: Potency [1] | Potency [2] | Potency [3] | Potency [4]

CC(C)[C@@H]1CC[C@@H](C)CC1=O
inactive: Potency [1] | Potency [2] | Potency [3] | Potency [4]

O=c1oc(=O)c2cc3c(=O)oc(=O)c3cc12
inactive: Potency [1] | Potency [2] | Potency [3] | Potency [4]

N[C@@H](Cc1c[nH]c2ccccc12)C(=O)O
inactive: Potency [1] | Potency [2] | Potency [3] | Potency [4]

Cn1cnc2c(F)c(Nc3ccc(Br)cc3Cl)c(C(=O)NOCCO)cc21
inactive: Potency [1] | Potency [2] | Potency [3] | Potency [4]

c1ccc2n[nH]nc2c1
inactive: Potency [1] | Potency [2] | Potency [3] | Potency [4]

C=CC(=O)OCCOCCOC(=O)C=C
inactive: Potency [1] | Potency [2] | Potency [3] | Potency [4]

Nc1nc2ncc(CNc3ccc(C(=O)N[C@@H](CCC(=O)O)C(=O)O)cc3)nc2c(=O)[nH]1
inactive: Potency [1] | Potency [2] | Potency [3] | Potency [4]

Cc1c(C(C)C)c(=O)n(-c2ccccc2)n1C
inactive: Potency [1] | Potency [2] | Potency [3] | Potency [4]

O=C1CCC(C2CCCCC2)CC1
inactive: Potency [1] | Potency [2] | Potency [3] | Potency [4]

CC1=CC2C3CC(C=C3C)C2C1 (stereo not given)
inactive: Potency [1] | Potency [2] | Potency [3] | Potency [4]

O=c1[nH]nnc2ccccc12
inactive: Potency [1] | Potency [2] | Potency [3] | Potency [4]

C1COCCN1
inactive: Potency [1] | Potency [2] | Potency [3] | Potency [4]

CCCOC(C)=O
inactive: Potency [1] | Potency [2] | Potency [3] | Potency [4]

CC1=C(C(=O)O)N2C(=O)[C@@H](NC(=O)[C@H](N)C3=CCC=CC3)[C@H]2SC1
inactive: Potency [1] | Potency [2] | Potency [3] | Potency [4]

CCOc1cccc(-n2cc(C(=O)N3CCN(c4cc(C(=O)O)c5ccccc5c4)CC3)nc2-c2ccc(C)cc2)c1
inactive: Potency [1] | Potency [2] | Potency [3] | Potency [4]

C[C@H](CCC(=O)O)[C@H]1CC[C@H]2[C@@H]3CC[C@@H]4C[C@H](O)CC[C@]4(C)[C@H]3CC[C@]12C
inactive: Potency [1] | Potency [2] | Potency [3] | Potency [4]

C=C/C=C/C=C/CCCCC
inactive: activity, negative = inhibition [1] 0.16% [at 23.6 µM] | activity change, negative = inhibition [2] 0.676% [at 23.6 µM] | activity change, negative = inhibition [3] -10.6% [at 23.8 µM] | activity change, negative = inhibition [4] -1.78% [at 23.6 µM]

CC1=CC[C@@H]2C[C@H]1C2(C)C
inactive: activity, negative = inhibition [1] 7.66% [at 23.6 µM] | activity change, negative = inhibition [2] 0.56% [at 23.6 µM] | activity change, negative = inhibition [3] 0.301% [at 23.8 µM] | activity change, negative = inhibition [4] -3.81% [at 23.6 µM]

CCCCCCCCCCCCCCCCO
inactive: Potency [1] | Potency [2] | Potency [3] | Potency [4]

Cc1cc(=O)oc2cc(O)ccc12
inactive: Potency [1] | Potency [2] | Potency [3] | Potency [4]

CCCCCCOc1ccc(O)cc1
inactive: Potency [1] | Potency [2] | Potency [3] | Potency [4]

CCCCOCCOCCOCCO
inactive: Potency [1] | Potency [2] | Potency [3] | Potency [4]

C=CC(C)(O)CC/C=C(\C)CC (stereo not given)
inactive: Potency [1] | Potency [2] | Potency [3] | Potency [4]
